{"source": "PubChem BioAssay AID1159580", "about": "(chemical genetic matrix, 2015)", "assay": "chemical genetic growth profiling, strain panel (AID 1159580);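 note: tested at 20 µM; growth read once vehicle control cultures reached saturation at 30 °C; 1 = growth at the plate median or of vehicle wells; lower values mean less growth of the strain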", "details": "S. cerevisiae deletion strains, growth OD", "note": "Hit rate of the full screen: of about 5,500 compounds, about 2,000 (36%) were called active. Another 18% or so got no clear call; they are omitted. The list shows a part of the results. Unmarked numbers belong to inactive results. Cut-off read from the data, not from the text of the source: active = normalized growth mostly below about 0.91 (no sharp cut-off); inconclusive = no clear call, values can overlap the other calls; inactive = mostly above about 0.92."}
{"compound": "C#Cc1cccc(N=Cc2cc(Cl)cc(Br)c2O)c1", "values": [{"measurement": "normalized growth", "setting": "locus YAR019C, strain CDC15, active compounds read low", "result": "0.101 (active)"}, {"measurement": "normalized growth", "setting": "locus YBL105C, strain PKC1, active compounds read low", "result": "0.0988 (active)"}, {"measurement": "normalized growth", "setting": "locus YBR135W, strain CKS1, active compounds read low", "result": "0.128 (active)"}, {"measurement": "normalized growth", "setting": "locus YBR136W, strain MEC1, active compounds read low", "result": "0.107 (active)"}, {"measurement": "normalized growth", "setting": "locus YBR160W, strain CDC28, active compounds read low", "result": "0.134 (active)"}, {"measurement": "normalized growth", "setting": "locus YDL017W, strain CDC7, active compounds read low", "result": "0.1 (active)"}, {"measurement": "normalized growth", "setting": "locus YDL028C, strain MPS1, active compounds read low", "result": "0.108 (active)"}, {"measurement": "normalized growth", "setting": "locus YDL101C, strain DUN1, active compounds read low", "result": "0.165 (active)"}, {"measurement": "normalized growth", "setting": "locus YDL108W, strain KIN28, active compounds read low", "result": "0.122 (active)"}, {"measurement": "normalized growth", "setting": "locus YDL214C, strain PRR2, active compounds read low", "result": "0.103 (active)"}, {"measurement": "normalized growth", "setting": "locus YDR052C, strain DBF4, active compounds read low", "result": "0.451 (active)"}, {"measurement": "normalized growth", "setting": "locus YDR054C, strain cdc34, active compounds read low", "result": "0.482 (active)"}, {"measurement": "normalized growth", "setting": "locus YDR226W, strain ADK1, active compounds read low", "result": "0.534 (active)"}, {"measurement": "normalized growth", "setting": "locus YDR477W, strain SNF1, active compounds read low", "result": "0.117 (active)"}, {"measurement": "normalized growth", "setting": "locus YER123W, strain YCK3, active compounds read low", "result": "0.112 (active)"}, {"measurement": "normalized growth", "setting": "locus YER133W, strain GLC7, active compounds read low", "result": "0.114 (active)"}, {"measurement": "normalized growth", "setting": "locus YFL009W, strain cdc4, active compounds read low", "result": "0.108 (active)"}, {"measurement": "normalized growth", "setting": "locus YFL029C, strain CAK1, active compounds read low", "result": "0.0962 (active)"}, {"measurement": "normalized growth", "setting": "locus YFR003C, strain YPI1, active compounds read low", "result": "0.11 (active)"}, {"measurement": "normalized growth", "setting": "locus YFR019W, strain FAB1, active compounds read low", "result": "0.107 (active)"}, {"measurement": "normalized growth", "setting": "locus YFR028C, strain CDC14, active compounds read low", "result": "0.104 (active)"}, {"measurement": "normalized growth", "setting": "locus YGR040W, strain KSS1, active compounds read low", "result": "0.13 (active)"}, {"measurement": "normalized growth", "setting": "locus YGR052W, strain FMP48, active compounds read low", "result": "0.127 (active)"}, {"measurement": "normalized growth", "setting": "locus YGR092W, strain DBF2, active compounds read low", "result": "0.114 (active)"}, {"measurement": "normalized growth", "setting": "locus YHR030C, strain SLT2, active compounds read low", "result": "0.127 (active)"}, {"measurement": "normalized growth", "setting": "locus YHR079C, strain IRE1, active compounds read low", "result": "0.125 (active)"}, {"measurement": "normalized growth", "setting": "locus YHR082C, strain KSP1, active compounds read low", "result": "0.157 (active)"}, {"measurement": "normalized growth", "setting": "locus YHR205W, strain SCH9, active compounds read low", "result": "0.021 (active)"}, {"measurement": "normalized growth", "setting": "locus YIL147C, strain SLN1, active compounds read low", "result": "0.112 (active)"}, {"measurement": "normalized growth", "setting": "locus YJL095W, strain BCK1, active compounds read low", "result": "0.135 (active)"}, {"measurement": "normalized growth", "setting": "locus YJL128C, strain PBS2, active compounds read low", "result": "0.257 (active)"}, {"measurement": "normalized growth", "setting": "locus YJL157C, strain FAR1, active compounds read low", "result": "0.0902 (active)"}, {"measurement": "normalized growth", "setting": "locus YJR016C, strain ILV3, active compounds read low", "result": "0.103 (active)"}, {"measurement": "normalized growth", "setting": "locus YJR066W, strain TOR1 (second series), active compounds read low", "result": "0.109 (active)"}, {"measurement": "normalized growth", "setting": "locus YJR066W, strain TOR1, active compounds read low", "result": "0.137 (active)"}, {"measurement": "normalized growth", "setting": "locus YKL048C, strain ELM1, active compounds read low", "result": "0.129 (active)"}, {"measurement": "normalized growth", "setting": "locus YKL067W, strain YNK1, active compounds read low", "result": "0.109 (active)"}, {"measurement": "normalized growth", "setting": "locus YKL101W, strain HSL1, active compounds read low", "result": "0.128 (active)"}, {"measurement": "normalized growth", "setting": "locus YKL193C, strain SDS22, active compounds read low", "result": "0.108 (active)"}, {"measurement": "normalized growth", "setting": "locus YKL203C, strain TOR2, active compounds read low", "result": "0.113 (active)"}, {"measurement": "normalized growth", "setting": "locus YLR113W, strain HOG1, active compounds read low", "result": "0.132 (active)"}, {"measurement": "normalized growth", "setting": "locus YLR133W, strain CKI1, active compounds read low", "result": "0.106 (active)"}, {"measurement": "normalized growth", "setting": "locus YLR403W, strain SFP1, active compounds read low", "result": "0.0146 (active)"}, {"measurement": "normalized growth", "setting": "locus YML070W, strain DAK1, active compounds read low", "result": "0.13 (active)"}, {"measurement": "normalized growth", "setting": "locus YMR001C, strain CDC5, active compounds read low", "result": "0.0999 (active)"}, {"measurement": "normalized growth", "setting": "locus YMR205C, strain PFK2 (second series), active compounds read low", "result": "0.12 (active)"}, {"measurement": "normalized growth", "setting": "locus YMR277W, strain FCP1, active compounds read low", "result": "0.108 (active)"}, {"measurement": "normalized growth", "setting": "locus YNL006W, strain LST8, active compounds read low", "result": "0.0957 (active)"}, {"measurement": "normalized growth", "setting": "locus YNL020C, strain ARK1, active compounds read low", "result": "0.11 (active)"}, {"measurement": "normalized growth", "setting": "locus YNL161W, strain CBK1, active compounds read low", "result": "0.107 (active)"}, {"measurement": "normalized growth", "setting": "locus YNL183C, strain NPR1, active compounds read low", "result": "0.156 (active)"}, {"measurement": "normalized growth", "setting": "locus YNL207W, strain RIO2, active compounds read low", "result": "0.119 (active)"}, {"measurement": "normalized growth", "setting": "locus YNL222W, strain SSU72, active compounds read low", "result": "0.095 (active)"}, {"measurement": "normalized growth", "setting": "locus YNL307C, strain MCK1 (second series), active compounds read low", "result": "0.114 (active)"}, {"measurement": "normalized growth", "setting": "locus YOL078W, strain AVO1, active compounds read low", "result": "0.104 (active)"}, {"measurement": "normalized growth", "setting": "locus YOL136C, strain PFK27, active compounds read low", "result": "0.1 (active)"}, {"measurement": "normalized growth", "setting": "locus YOR061W, strain CKA2, active compounds read low", "result": "0.115 (active)"}, {"measurement": "normalized growth", "setting": "locus YOR119C, strain RIO1, active compounds read low", "result": "0.11 (active)"}, {"measurement": "normalized growth", "setting": "locus YOR231W, strain MKK1, active compounds read low", "result": "0.119 (active)"}, {"measurement": "normalized growth", "setting": "locus YOR329C, strain SCD5, active compounds read low", "result": "0.0917 (active)"}, {"measurement": "normalized growth", "setting": "locus YPL031C, strain PHO85, active compounds read low", "result": "0.116 (active)"}, {"measurement": "normalized growth", "setting": "locus YPL153C, strain RAD53, active compounds read low", "result": "0.127 (active)"}, {"measurement": "normalized growth", "setting": "locus YPL204W, strain HRR25, active compounds read low", "result": "0.13 (active)"}, {"measurement": "normalized growth", "setting": "locus YPL209C, strain IPL1, active compounds read low", "result": "0.102 (active)"}, {"measurement": "normalized growth", "setting": "locus YPL256C, strain CLN2, active compounds read low", "result": "0.16 (active)"}, {"measurement": "normalized growth", "setting": "locus YPR025C, strain CCL1, active compounds read low", "result": "0.101 (active)"}, {"measurement": "normalized growth", "setting": "strain NNK1, active compounds read low", "result": "0.108 (active)"}, {"measurement": "normalized growth", "setting": "strain TSCII, active compounds read low", "result": "0.102 (active)"}]}
{"compound": "O=C(NCC1CCCCN1)c1cc(OCC(F)(F)F)ccc1OCC(F)(F)F", "note": "(stereo not given)", "values": [{"measurement": "normalized growth", "setting": "locus YAL040C, strain CLN3, active compounds read low", "result": 0.988}, {"measurement": "normalized growth", "setting": "locus YCL061C, strain MRC1 (second series), active compounds read low", "result": 1}, {"measurement": "normalized growth", "setting": "locus YDR150W, strain NUM1, active compounds read low", "result": 1.01}, {"measurement": "normalized growth", "setting": "locus YDR363W, strain ESC2, active compounds read low", "result": 1.01}, {"measurement": "normalized growth", "setting": "locus YER002W, strain NOP16, active compounds read low", "result": 0.987}, {"measurement": "normalized growth", "setting": "locus YGR229C, strain SMI1, active compounds read low", "result": 1.03}, {"measurement": "normalized growth", "setting": "locus YNL175C, strain NOP13, active compounds read low", "result": 0.989}, {"measurement": "normalized growth", "setting": "locus YNL197C, strain WHI3, active compounds read low", "result": 0.986}, {"measurement": "normalized growth", "setting": "locus YNL224C, strain SQS1, active compounds read low", "result": 1.04}, {"measurement": "normalized growth", "setting": "locus YNL322C, strain KRE1, active compounds read low", "result": 0.995}, {"measurement": "normalized growth", "setting": "locus YOR083W, strain WHI5 (second series), active compounds read low", "result": 1.01}, {"measurement": "normalized growth", "setting": "locus YPL241C, strain CIN2, active compounds read low", "result": 0.998}]}
